In PubChem BioAssay (EPA / NIEHS) one finds outcome and AC50 data, which are given here for seven molecules.

Assay [1] in a line: ATG_E_Box_CIS: Attagene CIS-FACTORIAL HepG2 Assay for human Enhancer Box (E-box) (AID 2282936). Conditions: HepG2 E-box cis-reporter transcription, actives raise or lower the signal. The essentials:
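Transiently transfected HepG2, endogenous TF-driven reporters, 24 h dosing. Readout: RT-PCR plus capillary electrophoresis of fluorescent reporter fragments. Gain or loss of signal fitted bidirectionally against DMSO baseline.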

The target in assay [2] is Heat shock factor protein 1 (Homo sapiens) (UniProt Q00613). Nature of the assay: ATG_HSE_CIS: Attagene CIS-FACTORIAL HepG2 Assay for human Heat Shock Transcription Factor 1 (HSE) (AID 2282953). Conditions: HepG2 HSE cis-reporter, Attagene RNA transcription; actives raise or lower the signal. In short, it runs like this:
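Endogenous transcription factor activity captured via cis-promoter reporter units transfected into HepG2; treatment lasted 24 h. Fluorescence intensity of reporter fragments analysed with bidirectional curve fitting, DMSO baseline.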

A short description of assay [3]: ATG_PPRE_CIS: Attagene CIS-FACTORIAL HepG2 Assay for human Peroxisome Proliferator-activated Response Element (PPRE) (AID 2282958). Particulars: HepG2 PPRE cis-element reporter, Attagene transcription factor profiling; actives raise or lower the signal. In short, it runs like this: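 Multiplexed reporter transcription units under cis-regulatory promoters were transfected into HepG2 cells to capture endogenous factor activity. A 24 h incubation preceded RNA isolation and fluorescent RT-PCR fragment analysis.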

Assay [4] in a line: ATG_RORE_CIS: Attagene CIS-FACTORIAL HepG2 Assay for human RAR-related Orphan Receptor Element (RORE) (AID 2282959). Particulars: HepG2 Attagene cis-factorial RORE reporter, mRNA; actives raise or lower the signal. The essentials:
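Fluorescence intensity of reporter-specific cDNA fragments, separated by capillary electrophoresis, gives the signal. Source: HepG2 liver cells transiently transfected with cis-element reporters and exposed 24 h; DMSO-normalized bidirectional fit.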

The target of assay [5] is Transcription factor Sp1 (Homo sapiens) (UniProt P08047). Kind of assay: ATG_Sp1_CIS: Attagene CIS-FACTORIAL HepG2 Assay for human Specificity Protein 1 (Sp1) (AID 2282961). Conditions: HepG2 Sp1 cis-reporter transcription, actives raise or lower the signal. In short, it runs like this: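 Sp1-driven reporter mRNA, read as capillary electrophoresis fluorescence after RT-PCR, in transiently transfected HepG2 cells dosed for 24 h; signal change in either direction relative to DMSO.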
Transcription factor Sp1 (Homo sapiens), sequence (P08047 whole entry, looked up): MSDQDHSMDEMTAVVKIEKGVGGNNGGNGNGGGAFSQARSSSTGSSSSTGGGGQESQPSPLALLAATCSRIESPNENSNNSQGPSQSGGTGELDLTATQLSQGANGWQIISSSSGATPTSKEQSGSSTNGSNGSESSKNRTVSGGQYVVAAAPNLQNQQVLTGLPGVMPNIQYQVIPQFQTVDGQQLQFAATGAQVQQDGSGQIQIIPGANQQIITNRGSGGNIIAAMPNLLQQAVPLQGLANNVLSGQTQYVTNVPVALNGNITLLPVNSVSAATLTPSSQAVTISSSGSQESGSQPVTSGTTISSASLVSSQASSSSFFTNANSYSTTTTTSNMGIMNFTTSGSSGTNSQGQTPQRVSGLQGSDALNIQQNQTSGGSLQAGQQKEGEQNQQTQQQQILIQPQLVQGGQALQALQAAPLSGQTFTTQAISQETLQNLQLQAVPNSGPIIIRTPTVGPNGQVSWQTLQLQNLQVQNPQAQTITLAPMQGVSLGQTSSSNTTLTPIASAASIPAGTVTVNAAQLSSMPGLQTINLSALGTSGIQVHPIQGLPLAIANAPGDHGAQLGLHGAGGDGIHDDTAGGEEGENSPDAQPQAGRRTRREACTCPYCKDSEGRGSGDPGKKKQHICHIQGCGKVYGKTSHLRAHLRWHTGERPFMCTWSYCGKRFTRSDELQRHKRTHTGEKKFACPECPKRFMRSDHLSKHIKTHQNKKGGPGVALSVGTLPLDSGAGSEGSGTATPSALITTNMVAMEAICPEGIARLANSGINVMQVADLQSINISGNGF

Assay [6] is described as follows: ATG_SREBP_CIS: Attagene CIS-FACTORIAL HepG2 Assay for human Sterol Regulatory Element Binding (SREBP) (AID 2282962). Conditions: HepG2 Attagene cis-factorial SREBP reporter, mRNA; actives raise or lower the signal. In short, it runs like this: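 Endogenous factor activity is measured in HepG2 through multiplexed reporter units under cis-element control. Following a 24 h incubation, reporter transcripts are reverse-transcribed, PCR-amplified and sized by capillary electrophoresis; activity is fitted in both directions relative to DMSO.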

The nature of assay [7]: ATG_TCF_b_cat_CIS: Attagene CIS-FACTORIAL HepG2 Assay for human T-Cell-Factor with beta-catenin (TCF/b-cat) (AID 2282965). Particulars: HepG2 TCF/beta-catenin cis-reporter transcription, actives raise or lower the signal. In short, it runs like this:
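Cells of the HepG2 line carry transiently transfected reporter units whose promoters respond to endogenous factors. Twenty-four hours post-dosing, reporter mRNA induction is measured by fluorescent RT-PCR and capillary electrophoresis, with DMSO as baseline.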

A short description of assay [8]: ATG_TAL_CIS: Attagene CIS-FACTORIAL HepG2 Assay for human TAL Basal Promoter (AID 2282966).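 Further: background control endpoint measuring basal TAL promoter reporter mRNA not a specific factor.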 Particulars: HepG2 Attagene cis-factorial TAL promoter reporter; actives raise or lower the signal. In short, it runs like this:
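Basal-promoter background-control endpoint from a multiplexed HepG2 reporter panel. Cells were exposed 24 h, then reporter mRNA was read by RT-PCR/CE fluorescence and fitted in both directions relative to DMSO.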

Assay [9] can be described thus: ATG_TGFb_CIS: Attagene CIS-FACTORIAL HepG2 Assay for human Transforming Growth Factor (TGF) (AID 2282967). Particulars: HepG2 Attagene CIS TGFb reporter, mRNA transcription; actives raise or lower the signal. In short, it runs like this: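 Bidirectional fitting relative to DMSO gave the endpoint. Underlying data: reporter mRNA from HepG2 cells carrying transiently transfected cis-regulated reporter constructs, harvested 24 h after dosing and analyzed by RT-PCR and capillary electrophoresis.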

Assay [10] is described as follows: ATG_VDRE_CIS: Attagene CIS-FACTORIAL HepG2 Assay for human Vitamin D Receptor Element (VDRE) (AID 2282968). Particulars: HepG2 VDRE cis-reporter transcription, actives raise or lower the signal. In short, it runs like this: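 Transient MRTU transfection of HepG2, 24 h compound exposure. Readout: reporter transcripts via RT-PCR and capillary electrophoresis, fluorescence. Bidirectional fit vs DMSO.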

Assay [11] concerns the target X-box-binding protein 1 (Homo sapiens) (UniProt P17861). Kind of assay: ATG_Xbp1_CIS: Attagene CIS-FACTORIAL HepG2 Assay for human X-box Binding Protein 1 (XBP1) (AID 2282972). Particulars: HepG2 XBP1 cis-element reporter, Attagene multiplex; actives raise or lower the signal. In short, it runs like this: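 Multiplexed cis-reporter readout in transfected HepG2 liver cells. Exposure lasted 24 hours. Activity in either direction was fitted against DMSO as negative control and baseline.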

Assay [12] is described as follows: ATG_M_32_TRANS: Attagene TRANS-FACTORIAL HepG2 Assay for M32 Transcription Factor (Internal Marker) (AID 2282984; active means hit-call score of the fitted dose curve at least 0.9, where 1 is the maximum;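 further: transcript level of a background control reporter unit measured by RT-PCR and capillary electrophoresis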). Particulars: HepG2 Attagene TRANS M32 internal marker reporter. In short, it runs like this:
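Read-out: fluorescent reporter cDNA fragments resolved by capillary electrophoresis after RT-PCR of total RNA. Transfected HepG2 cells were exposed to chemical for 24 h. Activity scored in the positive direction relative to DMSO.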

In assay [13] the target is Transcriptional activator Myb (Homo sapiens) (UniProt P10242). Nature of the assay: ATG_Myb_CIS: Attagene CIS-FACTORIAL HepG2 Assay for human Myeloblastosis (Myb) Proto-Oncogene Transcription Factor (AID 2282986). Conditions: HepG2 Attagene CIS-FACTORIAL Myb reporter transcription; actives raise or lower the signal. The essentials:
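Fluorescence signals from capillary electrophoresis of RT-PCR-amplified reporter cDNA give the read-out. Cells: HepG2 transfected with multiple cis-regulated reporter units. Exposure lasts 24 hours; DMSO defines baseline for gain or loss of signal.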

The target in assay [14] is Nuclear respiratory factor 1 (Homo sapiens) (UniProt Q16656). Kind of assay: ATG_NRF1_CIS: Attagene CIS-FACTORIAL HepG2 Assay for human Nuclear Respiratory Factor 1 (NRF1) Orphan Gene (AID 2282987). Particulars: HepG2 NRF1 cis-element reporter, Attagene multiplex; actives raise or lower the signal. In short, it runs like this:
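Transcriptional reporter readout, one component of a 52-endpoint multiplexed HepG2 panel. Exposure 24 h; mRNA detected via RT-PCR and fluorescent capillary electrophoresis; fitting in both directions against DMSO.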

Assay [15] is described as follows: ATG_NFI_CIS: Attagene CIS-FACTORIAL HepG2 Assay for human Nuclear Factor I (NFI) (AID 2282989). Conditions: HepG2 cis-regulatory reporter, NFI response element transcription; actives raise or lower the signal. The essentials:
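Cells: human liver HepG2, transiently transfected with promoter-regulated reporter transcription units. Exposure 24 h. Detection: fluorescent RT-PCR products separated by capillary electrophoresis, normalised to DMSO negative control.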

The target of assay [16] is Myc proto-oncogene protein (Homo sapiens) (UniProt P01106). Nature of the assay: ATG_Myc_CIS: Attagene CIS-FACTORIAL HepG2 Assay for human Myelocytomatosis (Myc) Proto-Oncogene Transcription Factor (AID 2282990). Particulars: HepG2, Attagene cis-reporter transcription factor activity; actives raise or lower the signal. The essentials:
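Fluorescence intensity of reporter-specific cDNA fragments, separated by capillary electrophoresis, gives the signal. Transfected HepG2 cells carrying cis-promoter reporter constructs are incubated with compound for 24 h; DMSO serves as baseline.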

Assay [17] is described as follows: ATG_NRF2_ARE_CIS: Attagene CIS-FACTORIAL HepG2 Assay for human Nuclear Factor Erythroid 2 Related Factor 2 (NFR2) response to Antioxidant Response Elements (ARE) (AID 2282992).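 On AC50: reporter mRNA level measured by RT-PCR and capillary electrophoresis fluorescence.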 Conditions: HepG2 Attagene ARE/NRF2 reporter, transcription factor activity; actives raise or lower the signal. The essentials: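 Endogenous transcription factor activity in human liver HepG2 cells is tracked via a cis-element-driven reporter within a multiplexed set. mRNA induction is read by RT-PCR and capillary electrophoresis after 24 h, with DMSO as baseline.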

Assay [18] can be described thus: ATG_Oct_MLP_CIS: Attagene CIS-FACTORIAL HepG2 Assay for human Octamer-Binding Transcription Factor (Oct) (AID 2282993). Particulars: HepG2 Attagene cis-factorial Oct reporter, mRNA; actives raise or lower the signal. The essentials: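 HepG2, transient MRTU transfection, cis promoter elements; 24 h dosing; RT-PCR/CE fluorescence read-out of reporter mRNA; fit both directions vs DMSO.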

For assay [19], the target named is Cellular tumor antigen p53 (Homo sapiens) (UniProt P04637). Kind of assay: ATG_p53_CIS: Attagene CIS-FACTORIAL HepG2 Assay for human p53 Transcription Factor (AID 2282994). Particulars: HepG2 p53 cis-element reporter, Attagene mRNA; actives raise or lower the signal. The essentials:
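Steps: transfect HepG2 with multiplexed cis reporter constructs; dose chemicals 24 h; extract RNA, reverse-transcribe, PCR-amplify reporter sequences; FAM-label, HpaI-digest, resolve fragments by CE. Activity fitted both directions relative to DMSO.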

The target in assay [20] is Peroxisome proliferator-activated receptor gamma (Homo sapiens) (UniProt P37231). Nature of the assay: ATG_PPARg_TRANS: Attagene TRANS-FACTORIAL HepG2 Assay for human Peroxisome Proliferator-activated Receptor-gamma (PPARg) (AID 2283007; active means hit-call score of the fitted dose curve at least 0.9, where 1 is the maximum). The essentials:
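Multiplexed reporter transcription units in HepG2, 24 h dosing, reporter transcripts quantified by fluorescent RT-PCR and capillary electrophoresis. Increase over DMSO scored.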

Inconclusive results are not listed. Active and inactive are the calls of the source. How the source made its calls, unless noted: active means hit-call score of the fitted dose curve at least 0.9, where 1 is the maximum; inactive means score below 0.9.

Nuclear respiratory factor 1 (Homo sapiens), sequence (Q16656 whole entry, looked up): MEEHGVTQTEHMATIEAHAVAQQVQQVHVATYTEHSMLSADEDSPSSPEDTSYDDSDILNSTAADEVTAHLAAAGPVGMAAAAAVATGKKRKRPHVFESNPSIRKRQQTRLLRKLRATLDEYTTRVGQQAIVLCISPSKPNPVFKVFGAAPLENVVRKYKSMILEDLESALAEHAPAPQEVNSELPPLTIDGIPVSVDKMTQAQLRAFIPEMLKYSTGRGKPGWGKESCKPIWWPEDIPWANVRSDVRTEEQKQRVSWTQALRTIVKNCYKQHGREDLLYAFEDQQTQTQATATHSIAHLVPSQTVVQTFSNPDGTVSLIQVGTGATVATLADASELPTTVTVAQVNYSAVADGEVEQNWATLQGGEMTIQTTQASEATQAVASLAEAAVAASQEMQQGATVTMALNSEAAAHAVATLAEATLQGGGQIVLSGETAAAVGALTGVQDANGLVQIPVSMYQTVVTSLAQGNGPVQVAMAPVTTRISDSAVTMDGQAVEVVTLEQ
Myc proto-oncogene protein (Homo sapiens), sequence (P01106 whole entry, looked up, the tested form may be a part): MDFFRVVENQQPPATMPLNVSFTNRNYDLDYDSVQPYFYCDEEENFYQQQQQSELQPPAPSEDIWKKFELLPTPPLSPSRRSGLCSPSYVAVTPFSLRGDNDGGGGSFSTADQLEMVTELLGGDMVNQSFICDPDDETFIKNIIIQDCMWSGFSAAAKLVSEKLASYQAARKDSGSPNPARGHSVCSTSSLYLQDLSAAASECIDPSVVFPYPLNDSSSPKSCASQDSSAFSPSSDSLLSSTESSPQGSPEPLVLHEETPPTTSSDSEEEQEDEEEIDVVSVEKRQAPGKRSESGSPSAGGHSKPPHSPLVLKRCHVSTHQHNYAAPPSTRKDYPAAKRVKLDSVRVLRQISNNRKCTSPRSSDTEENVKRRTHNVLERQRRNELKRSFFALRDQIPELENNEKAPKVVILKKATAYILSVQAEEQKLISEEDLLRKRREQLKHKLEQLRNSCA
Transcriptional activator Myb (Homo sapiens), sequence (P10242 whole entry, looked up): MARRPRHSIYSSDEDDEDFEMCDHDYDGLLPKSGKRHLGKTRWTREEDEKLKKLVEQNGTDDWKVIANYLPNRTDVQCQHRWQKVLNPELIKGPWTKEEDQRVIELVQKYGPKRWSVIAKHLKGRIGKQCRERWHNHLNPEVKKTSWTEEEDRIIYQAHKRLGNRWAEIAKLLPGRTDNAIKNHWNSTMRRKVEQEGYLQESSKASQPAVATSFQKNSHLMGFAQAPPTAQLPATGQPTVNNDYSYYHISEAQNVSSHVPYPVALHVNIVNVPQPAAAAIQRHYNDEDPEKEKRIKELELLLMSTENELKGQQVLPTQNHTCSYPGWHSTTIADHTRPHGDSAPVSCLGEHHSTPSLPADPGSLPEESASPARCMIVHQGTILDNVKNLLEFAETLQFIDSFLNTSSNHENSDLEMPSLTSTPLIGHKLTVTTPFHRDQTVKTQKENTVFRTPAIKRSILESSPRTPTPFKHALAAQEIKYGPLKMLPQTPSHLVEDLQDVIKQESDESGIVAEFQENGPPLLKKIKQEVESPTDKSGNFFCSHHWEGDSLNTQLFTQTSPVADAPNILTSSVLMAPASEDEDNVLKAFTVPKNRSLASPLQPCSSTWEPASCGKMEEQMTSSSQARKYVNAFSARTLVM
Cellular tumor antigen p53 (Homo sapiens), sequence (P04637 whole entry, looked up, the tested form may be a part): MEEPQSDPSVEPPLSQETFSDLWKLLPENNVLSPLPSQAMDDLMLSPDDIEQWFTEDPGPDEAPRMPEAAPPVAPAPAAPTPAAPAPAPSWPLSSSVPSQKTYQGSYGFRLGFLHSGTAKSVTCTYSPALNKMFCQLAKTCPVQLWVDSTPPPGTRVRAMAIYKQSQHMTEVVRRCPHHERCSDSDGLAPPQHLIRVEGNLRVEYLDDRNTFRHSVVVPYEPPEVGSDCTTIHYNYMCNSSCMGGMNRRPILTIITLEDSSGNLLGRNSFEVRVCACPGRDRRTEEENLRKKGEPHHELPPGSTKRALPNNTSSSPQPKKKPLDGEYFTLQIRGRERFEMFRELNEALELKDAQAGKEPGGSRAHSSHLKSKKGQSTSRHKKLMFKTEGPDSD
X-box-binding protein 1 (Homo sapiens), sequence (P17861 whole entry, looked up): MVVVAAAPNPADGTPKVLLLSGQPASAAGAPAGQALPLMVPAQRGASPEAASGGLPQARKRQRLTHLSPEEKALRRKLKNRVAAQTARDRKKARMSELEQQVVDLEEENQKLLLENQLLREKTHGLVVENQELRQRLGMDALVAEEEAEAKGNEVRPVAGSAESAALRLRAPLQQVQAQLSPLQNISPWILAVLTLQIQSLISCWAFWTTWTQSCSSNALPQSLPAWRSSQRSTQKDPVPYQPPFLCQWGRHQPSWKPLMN
Heat shock factor protein 1 (Homo sapiens), sequence (Q00613 whole entry, looked up, the tested form may be a part): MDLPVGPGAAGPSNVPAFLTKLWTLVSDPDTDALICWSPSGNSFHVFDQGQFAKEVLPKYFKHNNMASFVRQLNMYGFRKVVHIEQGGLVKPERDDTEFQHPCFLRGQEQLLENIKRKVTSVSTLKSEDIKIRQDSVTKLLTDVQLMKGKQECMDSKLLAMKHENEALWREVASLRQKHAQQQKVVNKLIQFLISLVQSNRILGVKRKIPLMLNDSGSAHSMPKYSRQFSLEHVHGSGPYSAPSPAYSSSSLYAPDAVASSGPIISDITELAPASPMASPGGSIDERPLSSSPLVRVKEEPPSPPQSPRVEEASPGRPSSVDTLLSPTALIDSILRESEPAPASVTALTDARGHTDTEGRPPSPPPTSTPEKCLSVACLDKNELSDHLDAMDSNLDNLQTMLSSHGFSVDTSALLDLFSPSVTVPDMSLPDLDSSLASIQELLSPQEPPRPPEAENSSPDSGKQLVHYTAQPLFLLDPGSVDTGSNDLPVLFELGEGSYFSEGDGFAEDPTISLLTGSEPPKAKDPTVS
Peroxisome proliferator-activated receptor gamma (Homo sapiens), sequence (P37231 whole entry, looked up): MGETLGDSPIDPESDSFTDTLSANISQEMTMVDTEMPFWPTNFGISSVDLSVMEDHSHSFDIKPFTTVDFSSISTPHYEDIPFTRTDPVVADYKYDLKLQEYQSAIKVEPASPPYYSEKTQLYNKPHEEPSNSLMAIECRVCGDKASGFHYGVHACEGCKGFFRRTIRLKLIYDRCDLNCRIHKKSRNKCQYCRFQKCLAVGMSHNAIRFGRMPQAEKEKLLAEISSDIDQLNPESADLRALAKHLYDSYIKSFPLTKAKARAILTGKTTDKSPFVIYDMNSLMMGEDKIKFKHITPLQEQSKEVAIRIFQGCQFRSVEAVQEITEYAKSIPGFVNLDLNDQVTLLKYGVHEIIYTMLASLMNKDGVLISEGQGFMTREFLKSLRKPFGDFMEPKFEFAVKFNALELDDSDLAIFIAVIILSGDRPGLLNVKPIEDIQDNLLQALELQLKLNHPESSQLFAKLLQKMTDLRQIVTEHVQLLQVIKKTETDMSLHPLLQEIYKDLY

Regarding `C[N+](=O)[O-]`, the outcome in assay [1], in assay [2], in [3], in [4], in assay [5] and in assay [6] was inactive. In addition, the call in [7], in [8], in assay [9], in [10], in assay [11] and in assay [12] was inactive. Besides, the call in assay [13], in assay [14], in assay [15], in assay [16], in [17] and in [18] was inactive. In addition, the molecule was called inactive in assay [19] and in assay [20].
One may read the AC50 as the concentration at which the activity in the assay is half-maximal. As to `Nc1ccccc1C(=O)Oc1ccc2ccccc2c1`, the AC50 in [2] is 27.7 µM (active); in [5], 56.2 µM (active); in assay [6], 65.5 µM (active); in [7] it was 164 µM (active); in assay [8], 116 µM (active); in assay [9] it was 12 µM (active). In addition, the concentration at half-maximal activity (AC50) is 162 µM (active) in [13]; 139 µM (active) in [14]; 85.4 µM (active) in assay [15]; 31.7 µM (active) in [17]; 54.7 µM (active) in assay [18]; 54.9 µM (active) in assay [20]. Further, the call in assay [4], in assay [10], in assay [11], in assay [16] and in assay [19] was inactive.
As for `C[C@]12CC[C@H]3[C@@H](CC[C@@]45O[C@@H]4C(O)=C(C#N)C[C@]35C)[C@@H]1CC[C@@H]2O`, the outcome in [1], in assay [2], in assay [3], in [4], in [5] and in [6] was inactive. Further, the call in assay [8], in [9], in assay [12], in [13], in assay [14] and in assay [15] was inactive. The result in [16], in assay [19] and in [20] was inactive. Further, the AC50 in [7] was 75 µM (active); in [10], 33.9 µM (active); in [11], 60 µM (active); in [17] it was 58.9 µM (active); in [18], 63.3 µM (active).
Take `CC(=O)/C=C/c1ccccc1`: the outcome in [1], in assay [3], in assay [4], in [5], in assay [6] and in assay [7] was inactive. Further, the molecule was classed as inactive in assay [8], in assay [9], in [11], in [12], in assay [13] and in [14]. Further, the call in assay [16] and in [18] was inactive. Besides, the AC50 in assay [2] was 156 µM (active); in [10], 31.6 µM (active); in assay [17] it was 33 µM (active); in [20], 32.1 µM (active).
Turning to `O=C1C=CC(=O)C=C1`, the molecule was called inactive in assay [2], in assay [4], in assay [5], in assay [6], in [7] and in [8]. In addition, the call in assay [9], in assay [11], in assay [12], in assay [13], in assay [14] and in assay [16] was inactive. Besides, the call in assay [18], in [19] and in assay [20] was inactive. The AC50 in assay [17] was 57.4 µM (active).
Consider `C=C(Cl)CCl`, for which the outcome in assay [1], in [2], in assay [3], in assay [4], in [5] and in assay [6] was inactive. The outcome in assay [7], in assay [8], in [9], in [10], in assay [11] and in assay [12] was inactive. Further, the result in assay [13], in [14], in assay [15], in [16], in assay [17] and in [18] was inactive. For the same molecule, the molecule was called inactive in assay [19] and in assay [20].
For `CCCCOP(=O)(O)OCCCC`, the result in assay [2], in assay [3], in [4], in assay [5], in assay [6] and in [7] was inactive. Moreover, the molecule was classed as inactive in [8], in assay [9], in assay [11], in assay [12], in assay [13] and in assay [14]. Further, the molecule was called inactive in assay [15], in [16], in assay [17], in assay [18] and in assay [20].
